{
  "source": "PubChem BioAssay (NCI)",
  "note": "Compounds without any hit were thinned out: in the full panel of roughly 83,000, 20% have a hit.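 96-well plates, one dose, 48 hours. Percent growth reported; active if below 10.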 Activity calls are given as the source filed them.",
  "data": [
    {"tested_on": "SK-MEL-5 melanoma", "experiment": "NCI-60 one-dose screen, 48 h (100 = growth as untreated, 0 = no growth, -100 = all killed)", "details": "10 µM unless noted", "values": [
      {"smiles": "Cc1cc2c(cc1C)[n+](Cc1ccc3ccccc3n1)cn2Cc1ccc2ccccc2n1", "growth": "-93.1% (active)"},
      {"smiles": "COc1ccc(/C=C/C(=O)c2cccc(NS(C)(=O)=O)c2)cc1", "growth": "90.4% (inactive)"},
      {"smiles": "O=C(O)c1ccc(CNS(=O)(=O)c2ccc3ccccc3c2)cc1", "growth": "105% (inactive)"},
      {"smiles": "COc1cc(-c2nc3sc4c(c3c(=O)[nH]2)CCCCCC4)cc(OC)c1OC", "growth": "8.73% (active)"},
      {"smiles": "C/C(=C\\CCc1ccoc1)CC/C=C(\\C)CCCNc1ccc(F)cc1", "growth": "99.9% (inactive)"},
      {"smiles": "C/C(=C\\CCc1ccoc1)CC/C=C(\\C)CCCC1COC(=O)C1", "note": "(stereo not given)", "growth": "98.6% (inactive)"},
      {"smiles": "COc1cc(/C=C/C(=O)CC(=O)/C=C/c2ccc(OC(=O)CCNC34CC5CC(CC(C5)C3)C4)c(OC)c2)ccc1OC(=O)CCNC12CC3CC(CC(C3)C1)C2", "growth": "25.3% (inactive)"},
      {"smiles": "C/C(=C\\CCc1ccoc1)CC/C=C(\\C)CCCN1CCSCC1", "growth": "37.8% (inactive)"},
      {"smiles": "Oc1ccccc1/C=N/N1CCCCCC1", "growth": "94.2% (inactive)"},
      {"smiles": "O=C(/C=C/c1cccc(O)c1)c1cccc(-n2cc(-c3ccccc3)[nH]c2=O)c1", "growth": "55.3% (inactive)"},
      {"smiles": "O=[N+]([O-])c1cc([N+](=O)[O-])c(N2CCCC2)cc1NN=C(c1ccc(O)cc1)c1ccc(O)cc1", "growth": "18.8% (inactive)"},
      {"smiles": "c1ccc(COc2ccc(Nc3ncnc4c3cnn4-c3ccccc3)cc2)cc1", "growth": "94.3% (inactive)"},
      {"smiles": "C/C(=C\\CCc1ccoc1)CC/C=C(\\C)CCCN1CCOCC1", "growth": "15.6% (inactive)"},
      {"smiles": "O=C(NC1CCCCC1)c1ccc(Nc2ncnc3c2cnn3-c2ccccc2)cc1", "growth": "75.4% (inactive)"},
      {"smiles": "C[C@]12CC[C@H](O)CC1=CC[C@@H]1[C@@H]2CC[C@]2(C)C(c3cccnc3)=CC[C@@H]12", "growth": "25.9% (inactive)"},
      {"smiles": "CC(C)C[C@H](NC(=O)/C=C/Cn1ccc2ccccc2c1=O)B(O)O", "growth": "23.5% (inactive)"}
    ]},
    {"tested_on": "UACC-62 melanoma", "experiment": "NCI-60 one-dose screen, 48 h (100 = growth as untreated, 0 = no growth, -100 = all killed)", "details": "10 µM unless noted", "values": [
      {"smiles": "Cc1cc2c(cc1C)[n+](Cc1ccc3ccccc3n1)cn2Cc1ccc2ccccc2n1", "growth": "-38.1% (active)"},
      {"smiles": "CCOC(=O)c1sc(NC(=O)COc2cccc(/C=C3\\Cc4ccc(Cl)cc4C3=O)c2)nc1C", "growth": "95.8% (inactive)"},
      {"smiles": "COc1ccc(/C=C/C(=O)c2cccc(NS(C)(=O)=O)c2)cc1", "growth": "76% (inactive)"},
      {"smiles": "CCOc1cc(/C=C/C(=O)CC(=O)/C=C/c2ccc(OC(=O)CNCCN(CC)CC)c(OCC)c2)ccc1OC(=O)CNCCN(CC)CC", "growth": "-70.9% (active)"},
      {"smiles": "CC[C@@H](c1ccc(O)c(O)c1)[C@@H](CC)c1ccc(O)c(O)c1", "growth": "64.5% (inactive)"},
      {"smiles": "CCCCCc1c(C)[nH]c(/C=C2\\N=C(c3ccc[nH]3)C=C2Oc2ccc(Cl)cc2)c1C", "growth": "-83.2% [100 µM] (active)"},
      {"smiles": "O=C(O)C1CCN(S(=O)(=O)c2ccc(-c3ccccc3)cc2)CC1", "growth": "94.5% (inactive)"},
      {"smiles": "CCCCCN1C(=O)CCC1=O", "growth": "99.3% (inactive)"},
      {"smiles": "O=C(O)c1ccc(CNS(=O)(=O)c2ccc3ccccc3c2)cc1", "growth": "102% (inactive)"},
      {"smiles": "COc1cc(-c2nc3sc4c(c3c(=O)[nH]2)CCCCCC4)cc(OC)c1OC", "growth": "19.1% (inactive)"},
      {"smiles": "C/C(=C\\CCc1ccoc1)CC/C=C(\\C)CCCNc1ccc(F)cc1", "growth": "83.8% (inactive)"},
      {"smiles": "COc1ccc2nc(N/N=C(\\C)c3ccccn3)cc(C)c2c1", "growth": "-44.2% (active)"},
      {"smiles": "C/C(=C\\CCc1ccoc1)CC/C=C(\\C)CCCC1COC(=O)C1", "note": "(stereo not given)", "growth": "80% (inactive)"},
      {"smiles": "O=C(CNC(=O)c1cccc2ccccc12)Nc1ccccc1Cc1ccccc1", "growth": "51.3% [5 µM] (inactive)"},
      {"smiles": "NS(=O)(=O)c1ccc(-n2ncc3c(NC4CCCCC4)ncnc32)cc1", "growth": "97.2% (inactive)"},
      {"smiles": "COc1cc(/C=C/C(=O)CC(=O)/C=C/c2ccc(OC(=O)CCNC34CC5CC(CC(C5)C3)C4)c(OC)c2)ccc1OC(=O)CCNC12CC3CC(CC(C3)C1)C2", "growth": "43.2% (inactive)"},
      {"smiles": "C/C(=C\\CCc1ccoc1)CC/C=C(\\C)CCCN1CCSCC1", "growth": "75.3% (inactive)"},
      {"smiles": "COC(=O)[C@H]1[C@H]2C[C@@H]3c4[nH]c5cc(OC)ccc5c4CCN3C[C@H]2C[C@@H](OC(=O)/C=C/c2cc(OC)c(OC)c(OC)c2)[C@@H]1OC", "growth": "87.4% (inactive)"},
      {"smiles": "Cc1c2oc3c(C)ccc(C(=O)OC(C)C4NC(=O)C(C(C)C)N(C)C(=O)CN(C)C(=O)C5CCCN5C(=O)C(C(C)C)NC4=O)c3nc-2c(C(=O)OC(C)C2NC(=O)C(C(C)C)N(C)C(=O)CN(C)C(=O)C3CCCN3C(=O)C(C(C)C)NC2=O)c(N)c1=O", "note": "(stereo not given)", "growth": "-71% (active)"},
      {"smiles": "CC(C)=CCCC(C)c1ccc(C)c2c1OCN(CC1CCNCC1)C2", "note": "(stereo not given)", "growth": "63.5% (inactive)"},
      {"smiles": "Oc1ccccc1/C=N/N1CCCCCC1", "growth": "85.9% (inactive)"},
      {"smiles": "CC[n+]1c(/C=C/c2ccc(N3CCCC3)cc2)cccc1/C=C/c1ccc(N2CCCC2)cc1", "growth": "-86% (active)"},
      {"smiles": "O=C1Nc2ccc(C(=O)O)c(O)c2C1=O", "growth": "101% (inactive)"},
      {"smiles": "CSc1nc2nc3c(c(-c4ccc(C)cc4)c2c(=O)[nH]1)CN(C)C/C3=C\\c1ccc(C)cc1", "growth": "93.8% (inactive)"},
      {"smiles": "O=C(/C=C/c1cccc(O)c1)c1cccc(-n2cc(-c3ccccc3)[nH]c2=O)c1", "growth": "55.7% (inactive)"},
      {"smiles": "O=[N+]([O-])c1cc([N+](=O)[O-])c(N2CCCC2)cc1NN=C(c1ccc(O)cc1)c1ccc(O)cc1", "growth": "63.1% (inactive)"},
      {"smiles": "CC1=C([Se]CC(OC(=O)[C@@H](CSSC(C)(C)C)NC(=O)C(C)(C)C)C(=O)NCCCCCC(=O)OCc2ccccc2)C(=O)c2ccccc2C1=O", "note": "(stereo not given in full)", "growth": "-30.6% (active)"},
      {"smiles": "C[N+]1(C)C2CC[C@@H]1CC(OC(=O)C(O)c1ccccc1)C2", "note": "(stereo not given in full)", "growth": "102% (inactive)"},
      {"smiles": "O=C(O)CNC(=O)C1(N2C(=O)c3ccccc3C2=O)CCCC1", "growth": "94.5% (inactive)"},
      {"smiles": "c1ccc(COc2ccc(Nc3ncnc4c3cnn4-c3ccccc3)cc2)cc1", "growth": "93.3% (inactive)"},
      {"smiles": "Nc1ccccc1-c1ccn[nH]1", "growth": "48.4% (inactive)"},
      {"smiles": "C/C(=C\\CCc1ccoc1)CC/C=C(\\C)CCCN1CCOCC1", "growth": "62.5% (inactive)"},
      {"smiles": "O=C(NC1CCCCC1)c1ccc(Nc2ncnc3c2cnn3-c2ccccc2)cc1", "growth": "63.9% (inactive)"},
      {"smiles": "Cc1ccc(-c2csc(N)n2)cc1", "growth": "99% (inactive)"},
      {"smiles": "COC(=O)C1(NC(=O)CNC(=O)OCc2ccccc2)CCCC1", "growth": "92.3% (inactive)"},
      {"smiles": "C[C@]12CC[C@H](O)CC1=CC[C@@H]1[C@@H]2CC[C@]2(C)C(c3cccnc3)=CC[C@@H]12", "growth": "53.2% (inactive)"},
      {"smiles": "CC(C)C[C@H](NC(=O)/C=C/Cn1ccc2ccccc2c1=O)B(O)O", "growth": "17% (inactive)"},
      {"smiles": "COc1ccc(N2CCN(CC(=O)N3CCN(c4nnc(-c5ccccc5)c(-c5ccccc5)n4)CC3)CC2)cc1", "growth": "56.7% (inactive)"},
      {"smiles": "O=C(COc1ccc(/C=C2\\Cc3ccccc3C2=O)cc1)c1ccc(Cl)cc1", "growth": "95.2% (inactive)"}
    ]}
  ]
}
